We go through 4 compounds from ChEMBL document CHEMBL1961873, “Compounds: GSK PKIS; Assays: Nanosyn kinase panel” (2012).

By inhibition is commonly meant the relative decrease from the control value, in per cent.

SMILES strings stand for the structures.

The target in test [1] is 5'-AMP-activated protein kinase catalytic subunit alpha-2 (Homo sapiens) (UniProt P54646). Conditions: at 1 µM.
For test [2], the target named is T1, NUAK family SNF1-like kinase 1 (Homo sapiens) (UniProt O60285).
T1 sequence (whole entry): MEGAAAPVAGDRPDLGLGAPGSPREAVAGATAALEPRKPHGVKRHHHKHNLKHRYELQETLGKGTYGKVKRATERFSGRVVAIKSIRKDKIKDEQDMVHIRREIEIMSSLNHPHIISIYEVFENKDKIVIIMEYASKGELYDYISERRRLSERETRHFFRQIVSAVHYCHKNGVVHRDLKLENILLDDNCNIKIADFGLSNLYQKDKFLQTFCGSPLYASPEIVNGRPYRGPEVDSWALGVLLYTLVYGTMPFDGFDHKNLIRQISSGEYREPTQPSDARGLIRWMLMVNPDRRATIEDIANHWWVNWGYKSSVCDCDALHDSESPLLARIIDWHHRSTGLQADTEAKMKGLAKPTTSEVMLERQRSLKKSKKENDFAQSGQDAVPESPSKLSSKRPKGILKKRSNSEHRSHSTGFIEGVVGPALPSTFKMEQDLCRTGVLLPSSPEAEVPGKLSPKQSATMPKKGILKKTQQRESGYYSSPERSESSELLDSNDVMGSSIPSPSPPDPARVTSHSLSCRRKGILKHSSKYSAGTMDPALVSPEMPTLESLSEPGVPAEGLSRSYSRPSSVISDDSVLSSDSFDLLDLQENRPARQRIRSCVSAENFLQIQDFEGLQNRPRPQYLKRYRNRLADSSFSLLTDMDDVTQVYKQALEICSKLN
Conditions: at 0.1 µM.

The target in test [3] is T1, NUAK family SNF1-like kinase 1 (Homo sapiens). Conditions: at 1 µM.
For test [4], the target named is T2, Serine/threonine-protein kinase BRSK1 (Homo sapiens) (UniProt Q8TDC3).
T2 sequence (whole entry): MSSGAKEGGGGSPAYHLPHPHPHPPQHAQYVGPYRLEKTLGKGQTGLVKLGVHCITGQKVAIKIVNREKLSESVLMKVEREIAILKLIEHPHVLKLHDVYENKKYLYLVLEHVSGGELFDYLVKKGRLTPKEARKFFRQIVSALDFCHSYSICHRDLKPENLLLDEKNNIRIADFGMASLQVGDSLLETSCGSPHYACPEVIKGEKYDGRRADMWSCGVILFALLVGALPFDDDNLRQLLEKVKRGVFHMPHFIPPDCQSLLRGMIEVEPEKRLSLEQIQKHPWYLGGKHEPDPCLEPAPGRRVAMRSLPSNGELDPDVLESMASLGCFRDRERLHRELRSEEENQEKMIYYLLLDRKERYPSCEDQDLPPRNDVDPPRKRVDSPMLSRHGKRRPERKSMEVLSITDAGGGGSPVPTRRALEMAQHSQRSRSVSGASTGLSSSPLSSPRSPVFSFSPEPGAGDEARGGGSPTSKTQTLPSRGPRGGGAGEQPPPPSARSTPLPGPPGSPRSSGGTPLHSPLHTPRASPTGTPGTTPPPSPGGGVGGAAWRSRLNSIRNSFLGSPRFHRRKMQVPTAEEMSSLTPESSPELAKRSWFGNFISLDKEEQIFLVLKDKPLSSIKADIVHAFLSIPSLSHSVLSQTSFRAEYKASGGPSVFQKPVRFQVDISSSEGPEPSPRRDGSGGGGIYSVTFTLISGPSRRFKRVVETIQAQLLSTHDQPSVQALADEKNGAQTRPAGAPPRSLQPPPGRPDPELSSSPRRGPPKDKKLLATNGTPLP
Conditions: at 0.1 µM.

The target of test [5] is T2, Serine/threonine-protein kinase BRSK1 (Homo sapiens). Conditions: at 1 µM.
The target of test [6] is T3, Serine/threonine-protein kinase BRSK2 (Homo sapiens) (UniProt Q8IWQ3).
T3 sequence (whole entry): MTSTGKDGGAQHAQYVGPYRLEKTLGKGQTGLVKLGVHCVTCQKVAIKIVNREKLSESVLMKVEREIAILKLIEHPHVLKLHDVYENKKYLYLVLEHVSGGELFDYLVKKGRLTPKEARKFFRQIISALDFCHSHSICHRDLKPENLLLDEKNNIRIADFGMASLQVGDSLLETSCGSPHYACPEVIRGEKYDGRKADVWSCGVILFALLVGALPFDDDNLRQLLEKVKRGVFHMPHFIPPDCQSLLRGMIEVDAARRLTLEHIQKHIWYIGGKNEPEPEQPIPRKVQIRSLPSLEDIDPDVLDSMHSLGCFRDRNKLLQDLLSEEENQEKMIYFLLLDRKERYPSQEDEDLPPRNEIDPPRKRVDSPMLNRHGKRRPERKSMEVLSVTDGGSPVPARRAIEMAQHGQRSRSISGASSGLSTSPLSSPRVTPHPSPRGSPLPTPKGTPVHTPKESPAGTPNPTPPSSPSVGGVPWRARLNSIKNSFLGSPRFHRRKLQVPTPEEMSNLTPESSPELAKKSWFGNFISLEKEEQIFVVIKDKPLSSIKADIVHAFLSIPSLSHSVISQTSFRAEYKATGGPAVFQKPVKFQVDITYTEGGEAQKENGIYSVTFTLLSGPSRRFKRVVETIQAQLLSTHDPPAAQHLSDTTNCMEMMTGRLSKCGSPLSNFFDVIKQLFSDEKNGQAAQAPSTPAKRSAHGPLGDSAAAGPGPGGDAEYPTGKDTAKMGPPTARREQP
Conditions: at 0.1 µM.

For test [7], the target named is T3, Serine/threonine-protein kinase BRSK2 (Homo sapiens). Conditions: at 1 µM.
Test [8] addresses Calcium/calmodulin-dependent protein kinase type 1D (Homo sapiens) (UniProt Q8IU85). Conditions: at 0.1 µM.
The target is the same in test [9]. Conditions: at 1 µM.
The target in test [10] is Calcium/calmodulin-dependent protein kinase type II subunit alpha (Homo sapiens) (UniProt Q9UQM7). Conditions: at 0.1 µM.
Chain of Calcium/calmodulin-dependent protein kinase type II subunit alpha (Homo sapiens) (Q9UQM7 whole entry): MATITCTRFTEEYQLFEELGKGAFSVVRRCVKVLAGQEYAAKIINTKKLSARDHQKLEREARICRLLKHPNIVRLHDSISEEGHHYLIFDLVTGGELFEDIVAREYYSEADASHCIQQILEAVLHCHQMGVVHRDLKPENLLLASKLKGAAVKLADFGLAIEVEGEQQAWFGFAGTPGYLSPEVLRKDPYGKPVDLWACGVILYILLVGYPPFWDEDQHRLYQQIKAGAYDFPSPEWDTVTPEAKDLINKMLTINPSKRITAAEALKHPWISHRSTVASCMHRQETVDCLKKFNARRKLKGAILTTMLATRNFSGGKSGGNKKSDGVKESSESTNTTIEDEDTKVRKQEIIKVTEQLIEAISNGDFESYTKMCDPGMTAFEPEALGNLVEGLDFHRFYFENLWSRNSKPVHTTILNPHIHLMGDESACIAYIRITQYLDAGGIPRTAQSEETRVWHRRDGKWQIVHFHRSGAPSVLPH
For test [11] the target is unchanged. Conditions: at 1 µM.
Test [12] deals with Calcium/calmodulin-dependent protein kinase type II subunit delta (Homo sapiens) (UniProt Q13557). Conditions: at 0.1 µM.
Chain of Calcium/calmodulin-dependent protein kinase type II subunit delta (Homo sapiens) (Q13557 whole entry): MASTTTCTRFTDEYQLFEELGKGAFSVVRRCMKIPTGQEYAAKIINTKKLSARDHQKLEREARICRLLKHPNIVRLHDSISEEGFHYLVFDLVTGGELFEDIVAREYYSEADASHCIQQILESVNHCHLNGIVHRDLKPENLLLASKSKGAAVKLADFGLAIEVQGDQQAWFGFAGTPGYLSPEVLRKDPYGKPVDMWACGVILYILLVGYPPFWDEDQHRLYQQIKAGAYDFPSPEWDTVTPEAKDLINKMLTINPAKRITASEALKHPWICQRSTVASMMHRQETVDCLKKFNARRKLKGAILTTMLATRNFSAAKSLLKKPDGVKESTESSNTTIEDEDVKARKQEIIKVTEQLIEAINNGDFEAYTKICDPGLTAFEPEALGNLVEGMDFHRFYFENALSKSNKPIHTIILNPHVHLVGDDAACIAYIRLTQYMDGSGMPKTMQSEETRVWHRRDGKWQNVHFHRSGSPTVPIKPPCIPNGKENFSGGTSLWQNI
For test [13] the target is unchanged. Conditions: at 1 µM.
Test [14] addresses T4, Calcium/calmodulin-dependent protein kinase type IV (Homo sapiens) (UniProt Q16566).
T4 sequence (whole entry): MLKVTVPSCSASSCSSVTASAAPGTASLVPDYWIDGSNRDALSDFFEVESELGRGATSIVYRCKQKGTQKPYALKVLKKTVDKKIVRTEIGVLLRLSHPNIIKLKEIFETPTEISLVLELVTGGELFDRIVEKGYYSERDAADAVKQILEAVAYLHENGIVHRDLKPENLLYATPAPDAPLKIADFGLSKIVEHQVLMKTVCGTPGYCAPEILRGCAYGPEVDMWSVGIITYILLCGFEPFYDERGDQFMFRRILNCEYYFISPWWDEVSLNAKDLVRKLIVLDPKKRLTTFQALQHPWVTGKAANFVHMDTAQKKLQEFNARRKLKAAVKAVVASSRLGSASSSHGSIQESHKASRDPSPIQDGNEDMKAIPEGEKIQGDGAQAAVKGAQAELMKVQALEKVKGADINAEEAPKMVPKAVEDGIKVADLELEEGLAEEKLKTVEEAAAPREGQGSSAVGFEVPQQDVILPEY
Conditions: at 0.1 µM.

Test [15] has as its target T4, Calcium/calmodulin-dependent protein kinase type IV (Homo sapiens). Conditions: at 1 µM.
Test [16] has as its target T5, Serine/threonine-protein kinase Chk1 (Homo sapiens) (UniProt O14757).
T5 sequence (whole entry): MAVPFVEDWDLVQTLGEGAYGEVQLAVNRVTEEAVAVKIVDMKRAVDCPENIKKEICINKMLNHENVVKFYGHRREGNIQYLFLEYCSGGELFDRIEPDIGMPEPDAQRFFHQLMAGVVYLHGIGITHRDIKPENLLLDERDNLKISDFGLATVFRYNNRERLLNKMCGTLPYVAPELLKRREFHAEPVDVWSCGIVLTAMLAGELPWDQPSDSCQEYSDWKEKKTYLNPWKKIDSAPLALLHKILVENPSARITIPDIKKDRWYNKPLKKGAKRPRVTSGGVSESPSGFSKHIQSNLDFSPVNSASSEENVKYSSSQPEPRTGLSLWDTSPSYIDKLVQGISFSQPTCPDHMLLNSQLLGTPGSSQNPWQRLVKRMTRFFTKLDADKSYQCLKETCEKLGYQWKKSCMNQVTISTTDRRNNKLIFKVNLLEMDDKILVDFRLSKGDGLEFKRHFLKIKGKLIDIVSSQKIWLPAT
Conditions: at 0.1 µM.

Test [17] addresses T5, Serine/threonine-protein kinase Chk1 (Homo sapiens). Conditions: at 1 µM.
Test [18] concerns the target Serine/threonine-protein kinase Chk2 (Homo sapiens) (UniProt O96017). Conditions: at 0.1 µM.
Test [19] has the same target. Conditions: at 1 µM.
Test [20] addresses Death-associated protein kinase 1 (Homo sapiens) (UniProt P53355). Conditions: at 0.1 µM.

Chain of Serine/threonine-protein kinase Chk2 (Homo sapiens) (O96017 whole entry): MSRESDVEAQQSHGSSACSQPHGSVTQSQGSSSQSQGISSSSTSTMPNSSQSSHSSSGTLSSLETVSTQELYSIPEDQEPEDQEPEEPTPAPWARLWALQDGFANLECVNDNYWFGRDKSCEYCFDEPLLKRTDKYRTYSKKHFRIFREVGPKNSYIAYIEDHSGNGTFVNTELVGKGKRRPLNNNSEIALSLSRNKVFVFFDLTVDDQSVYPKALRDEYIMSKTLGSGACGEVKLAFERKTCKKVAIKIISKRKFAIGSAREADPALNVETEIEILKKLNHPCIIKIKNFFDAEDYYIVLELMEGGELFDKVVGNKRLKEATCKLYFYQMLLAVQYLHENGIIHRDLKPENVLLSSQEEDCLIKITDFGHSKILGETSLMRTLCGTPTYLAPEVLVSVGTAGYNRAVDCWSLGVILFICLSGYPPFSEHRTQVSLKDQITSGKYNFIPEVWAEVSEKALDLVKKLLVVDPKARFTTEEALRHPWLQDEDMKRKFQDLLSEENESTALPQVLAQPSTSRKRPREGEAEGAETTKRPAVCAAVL
Chain of 5'-AMP-activated protein kinase catalytic subunit alpha-2 (Homo sapiens) (P54646 whole entry, looked up): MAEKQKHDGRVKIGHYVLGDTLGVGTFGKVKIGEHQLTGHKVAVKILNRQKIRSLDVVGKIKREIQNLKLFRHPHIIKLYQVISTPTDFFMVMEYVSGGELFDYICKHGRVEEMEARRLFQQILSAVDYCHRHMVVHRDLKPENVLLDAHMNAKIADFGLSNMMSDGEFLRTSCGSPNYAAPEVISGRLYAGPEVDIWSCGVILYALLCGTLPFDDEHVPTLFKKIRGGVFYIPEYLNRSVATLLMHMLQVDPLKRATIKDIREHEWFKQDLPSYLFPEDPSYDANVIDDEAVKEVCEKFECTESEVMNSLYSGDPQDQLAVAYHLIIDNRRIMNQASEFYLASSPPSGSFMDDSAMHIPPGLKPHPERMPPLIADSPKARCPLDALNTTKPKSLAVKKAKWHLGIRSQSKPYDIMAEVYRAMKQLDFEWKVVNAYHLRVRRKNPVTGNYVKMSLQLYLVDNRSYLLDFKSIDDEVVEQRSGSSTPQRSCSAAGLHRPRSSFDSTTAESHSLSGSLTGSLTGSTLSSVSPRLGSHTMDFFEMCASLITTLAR
Chain of Calcium/calmodulin-dependent protein kinase type 1D (Homo sapiens) (Q8IU85 whole entry, looked up): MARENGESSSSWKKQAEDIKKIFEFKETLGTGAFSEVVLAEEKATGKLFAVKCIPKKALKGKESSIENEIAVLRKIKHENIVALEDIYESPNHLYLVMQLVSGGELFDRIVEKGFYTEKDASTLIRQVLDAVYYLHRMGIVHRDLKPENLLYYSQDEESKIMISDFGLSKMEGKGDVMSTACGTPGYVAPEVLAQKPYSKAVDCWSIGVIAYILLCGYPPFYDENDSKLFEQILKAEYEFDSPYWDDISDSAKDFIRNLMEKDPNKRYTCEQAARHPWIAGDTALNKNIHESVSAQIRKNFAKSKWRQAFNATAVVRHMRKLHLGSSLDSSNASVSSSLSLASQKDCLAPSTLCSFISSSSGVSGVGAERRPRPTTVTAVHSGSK
Chain of Death-associated protein kinase 1 (Homo sapiens) (P53355 whole entry, looked up): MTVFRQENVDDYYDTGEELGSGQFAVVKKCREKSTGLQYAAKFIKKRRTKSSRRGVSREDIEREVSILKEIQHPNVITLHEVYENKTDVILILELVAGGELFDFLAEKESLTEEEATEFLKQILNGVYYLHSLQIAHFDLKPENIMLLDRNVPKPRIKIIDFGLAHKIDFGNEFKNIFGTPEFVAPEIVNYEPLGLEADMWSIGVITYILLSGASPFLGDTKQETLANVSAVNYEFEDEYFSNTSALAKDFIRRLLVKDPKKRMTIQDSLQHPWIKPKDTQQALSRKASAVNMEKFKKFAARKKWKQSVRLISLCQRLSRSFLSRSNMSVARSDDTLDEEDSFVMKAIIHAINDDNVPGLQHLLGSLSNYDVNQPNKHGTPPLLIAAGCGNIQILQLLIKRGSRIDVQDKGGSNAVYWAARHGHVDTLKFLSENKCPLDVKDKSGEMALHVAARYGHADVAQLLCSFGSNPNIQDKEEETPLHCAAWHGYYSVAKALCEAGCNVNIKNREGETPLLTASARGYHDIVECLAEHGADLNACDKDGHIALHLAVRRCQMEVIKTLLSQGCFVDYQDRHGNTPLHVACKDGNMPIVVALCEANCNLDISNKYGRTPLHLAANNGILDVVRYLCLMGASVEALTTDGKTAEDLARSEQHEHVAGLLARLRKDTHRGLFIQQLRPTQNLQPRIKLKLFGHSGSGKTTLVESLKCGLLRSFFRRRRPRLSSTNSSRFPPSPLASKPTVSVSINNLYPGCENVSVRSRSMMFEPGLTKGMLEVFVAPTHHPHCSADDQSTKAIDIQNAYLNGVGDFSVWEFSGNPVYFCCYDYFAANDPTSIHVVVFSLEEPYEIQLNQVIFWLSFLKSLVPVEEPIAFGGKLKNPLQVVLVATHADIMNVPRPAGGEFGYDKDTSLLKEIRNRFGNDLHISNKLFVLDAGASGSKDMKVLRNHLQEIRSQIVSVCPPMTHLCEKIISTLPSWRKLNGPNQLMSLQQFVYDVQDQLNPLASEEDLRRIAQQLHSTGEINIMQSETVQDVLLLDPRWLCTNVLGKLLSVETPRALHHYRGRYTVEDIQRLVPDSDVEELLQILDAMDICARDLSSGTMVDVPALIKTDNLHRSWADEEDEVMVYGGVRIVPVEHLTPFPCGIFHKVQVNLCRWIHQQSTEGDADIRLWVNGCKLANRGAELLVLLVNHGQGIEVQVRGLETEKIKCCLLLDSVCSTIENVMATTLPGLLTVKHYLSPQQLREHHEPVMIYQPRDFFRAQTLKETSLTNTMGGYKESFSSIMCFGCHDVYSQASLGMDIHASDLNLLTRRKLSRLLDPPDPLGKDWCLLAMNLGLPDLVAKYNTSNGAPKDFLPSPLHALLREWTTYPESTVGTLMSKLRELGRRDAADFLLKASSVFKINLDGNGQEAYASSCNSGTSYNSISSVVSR

For the compound `COc1ccc(CNC(=O)c2ccc(-c3cc(-c4nnc(C)o4)ccc3C)cc2)cc1`, the inhibition in test [1] was determined as 2.36%; in [2], 2.93%; in test [3] it was 5.45%; in [4], 0.61%; in test [5], 8.76%; in test [6] it was 3.42%. Moreover, the inhibition was 13% in test [7]; 1.11% in [8]; -0.23% in test [9]; 1.23% in test [10]; 0.47% in [11]; 0.75% in test [12]. The inhibition in test [13] is -0.53%; in test [14], -1.83%; in [15], -4.17%; in test [16] it was 6.78%; in [17] it was 8.82%; in test [18], 6.34%. Moreover, the inhibition in test [19] amounted to 7.55%; in test [20] it was 9.67%.

`c1ccc(-c2nc3n(c2-c2ccc4c(c2)OCO4)CCC3)nc1`: the inhibition in test [1] is 3.64%; in [2] it was 4.41%; in test [3] it was -1.66%; in test [4], 1.42%; in test [5], 2.54%; in [6], 1.52%. Further, the inhibition in [7] was 4.23%; in [8], 0.16%; in test [9], 0.16%; in test [10], -0.46%; in test [11], 0.36%; in [12], 1.63%. In addition, the inhibition in [13] is 0.93%; in [14], 0.61%; in test [15], -0.72%; in [16], 3.23%; in test [17] it was 3.51%; in [18], -0.09%. Also, the inhibition in test [19] is 0.94%; in test [20], 1.93%.

Turning to `Clc1ccc(-c2nn3ncccc3c2-c2ccnc(Nc3ccccc3)n2)cc1`, the inhibition is 2.26% in [1]; 0.79% in test [2]; 4.21% in test [3]; 0.06% in test [4]; 1.52% in test [5]; -0.16% in test [6]. For the same compound, the inhibition is -0.21% in [7]; 2.4% in test [8]; 1.17% in [9]; 0.95% in test [10]; 0.86% in test [11]; 1.7% in test [12]. In addition, the inhibition in test [13] is 1.08%; in [14] it was 4.89%; in [15], -0.99%; in test [16] it was -0.54%; in test [17], -0.93%; in test [18] it was 0.52%. Besides, the inhibition in test [19] is 1.08%; in test [20], 0.42%.

For `COc1cc2c(cc1Nc1nc(Nc3ccsc3C(N)=O)c3cc[nH]c3n1)N(C(=O)CN(C)C)CCC2(C)C`, the inhibition in test [1] stood at 7.54%; in test [2], 5.54%; in test [3], 9.13%; in [4] it was 4.27%; in test [5], 6.36%; in test [6], 4.89%. The inhibition in test [7] came out at 4.71%; in test [8] it was 5.46%; in [9], 30.8%; in test [10], 4.03%; in test [11], 10.5%; in [12] it was 7.45%. Besides, the inhibition is 25.7% in test [13]; 3.29% in [14]; 19.9% in test [15]; -0.75% in test [16]; -2.52% in test [17]; 0.76% in test [18]. Further, the inhibition in test [19] was 21.1%; in test [20], -1.5%.
